Data published in PubChem BioAssay (EPA / NIEHS).
Records with an inconclusive call do not appear. Active and inactive are the calls of the source. Rule for the calls: active = hit-call score of the fitted dose curve at least 0.9, where 1 is the maximum; inconclusive = response in the unintended direction; inactive = score below 0.9.

How the values were obtained:
[1] = target: human Endothelin Receptor Type B (ETB), EDNRB (gene 1910) (UniProt P24530); assay: NVS_GPCR_hETB: NovaScreen (NVS) G Protein-Coupled Receptor Assay for human Endothelin Receptor Type B (ETB) (AID 2283267)
Procedure, shortened: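 Filter-based scintillation readout of radioligand displacement, 4 h, using membranes from human astrocytoma cells. Actives from a 25 uM duplicate screen were retested in concentration-response (top 50 uM) relative to DMSO baseline.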

[2] = target: human Serotonin, 5-Hydroxytryptamine Receptor 5A (5HT5A), HTR5A (gene 3361) (UniProt P47898); assay: NVS_GPCR_h5HT5A: NovaScreen (NVS) G Protein-Coupled Receptor Assay for human Serotonin, 5-Hydroxytryptamine Receptor 5A (5HT5A) (AID 2283251)
Procedure, shortened: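 Membranes from HEK293 cells, radioligand binding read by filtration and scintillation after 1 h. Single-concentration duplicate testing at 25 uM, then concentration-response for actives; positive-direction fitting relative to DMSO.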

[3] = target: guinea pig Opioid, Kappa 1 Receptor (OpiateK), OPRK1 (gene 100135587) (UniProt P41144); assay: NVS_GPCR_gOpiateK: NovaScreen (NVS) G Protein-Coupled Receptor Assay for guinea pig Opioid, Kappa 1 Receptor (OpiateK) (AID 2283252);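 note: active means reduced radioligand binding relative to DMSO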
Procedure, shortened: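 Radioligand binding to kappa opioid receptor in guinea pig cerebellar membranes, read by filtration and scintillation at 2 h. Compounds first tested in duplicate at 25 uM, then actives in concentration series; signal loss fitted against DMSO.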

[4] = target: human Adrenergic, Beta 3 Receptor (Adrb3), ADRB3 (gene 155) (UniProt P13945); assay: NVS_GPCR_hAdrb3: NovaScreen (NVS) G Protein-Coupled Receptor Assay for human Adrenergic, Beta 3 Receptor (Adrb3) (AID 2283262)
Procedure, shortened: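 A cell-free filter binding assay read by scintillation counting, with displacement of a specific radioligand measured after 1 hour. The receptor source was SK-N-MC extracts (cells pretreated with isoproterenol and 8-bromo-cAMP). Compounds were first tested at 25 uM in duplicate and then in concentration series.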

[5] = target: human Dopamine Receptor D2 (DRD2), DRD2 (gene 1813) (UniProt P14416); assay: NVS_GPCR_hDRD2s: NovaScreen (NVS) G Protein-Coupled Receptor Assay for human Dopamine Receptor D2 (DRD2) (AID 2283266)
Procedure, shortened: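 Test compound (25 uM, duplicate in the primary screen; concentration series at follow-up) competed with radioligand for human DRD2 in CHO-derived membrane protein. Filter-based scintillation counting was done 1.5 hours after dosing, with loss of signal analysed against DMSO.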

[6] = target: human Adrenergic, Alpha 2A Receptor (Adra2A), ADRA2A (gene 150) (UniProt P08913); assay: NVS_GPCR_hAdra2A: NovaScreen (NVS) G Protein-Coupled Receptor Assay for human Adrenergic, Alpha 2A Receptor (Adra2A) (AID 2283257)
Procedure, shortened: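 Displacement of a specific radioligand from HT29 membrane protein was counted by filter scintillation after 1 h. Compounds were screened in duplicate at 25 uM, and actives were retested in concentration series. Fitting was positive-direction against DMSO.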

[7] = target: human Serotonin, 5-Hydroxytryptamine Receptor 2A (5HT2A), HTR2A (gene 3356) (UniProt P28223); assay: NVS_GPCR_h5HT2A: NovaScreen (NVS) G Protein-Coupled Receptor Assay for human Serotonin, 5-Hydroxytryptamine Receptor 2A (5HT2A) (AID 2283249)
Procedure, shortened: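 Radioligand displacement on human cortex tissue extract, counted by filtration and scintillation 1.5 h post-dosing. Initial single-concentration screen at 25 uM in duplicate, concentration series in follow-up; DMSO as baseline.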

[8] = tested on: guinea pig Muscarinic, Peripheral (Mperiperal) Receptor, Non-selective Binding, gene 100379235; assay: NVS_GPCR_gMPeripheral_NonSelective: NovaScreen (NVS) G Protein-Coupled Receptor Assay for guinea pig Muscarinic, Peripheral (Mperiperal) Receptor, Non-selective Binding (AID 2283250)
Procedure, shortened: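 Screened in duplicate at 25 uM, hits retested in concentration series to 50 uM max, using bladder membrane radioligand displacement from guinea pig. Filtration and scintillation counting 1 h post-dose, fitted relative to DMSO.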

[9] = target: human Serotonin, 5-Hydroxytryptamine Receptor 6 (5HT6), HTR6 (gene 3362) (UniProt P50406); assay: NVS_GPCR_h5HT6: NovaScreen (NVS) G Protein-Coupled Receptor Assay for human Serotonin, 5-Hydroxytryptamine Receptor 6 (5HT6) (AID 2283253)
Procedure, shortened: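 Filter scintillation counting of radioligand displacement from HEK293-expressed 5HT6, 1 hour post-dose, with loss of signal relative to DMSO. Single 25 uM duplicates first, with concentration series for confirmation.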

[10] = target: human Serotonin, 5-Hydroxytryptamine Receptor 7 (5HT7), HTR7 (gene 3363) (UniProt P34969); assay: NVS_GPCR_h5HT7: NovaScreen (NVS) G Protein-Coupled Receptor Assay for human Serotonin, 5-Hydroxytryptamine Receptor 7 (5HT7) (AID 2283255);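 note: hits reduce specific radioligand binding relative to DMSO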
Procedure, shortened: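 Filter-bound radioactivity counted after 1 h, with loss of specific radioligand binding fitted against DMSO. Membrane protein came from CHO cells expressing human 5HT7. Chemicals were tested first at 25 uM in duplicate, then in concentration series if active.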

[11] = target: human Adenosine A2a Receptor (AdoRA2a), ADORA2A (gene 135) (UniProt P29274); assay: NVS_GPCR_hAdoRA2a: NovaScreen (NVS) G Protein-Coupled Receptor Assay for human Adenosine A2a Receptor (AdoRA2a) (AID 2283256)
Procedure, shortened: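 HEK293-derived receptor preparation, radioligand displacement, 1.5 h, filtration + scintillation read. Loss of bound signal scored vs DMSO. Single-point 25 uM in duplicate first, then concentration-response for actives.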

[12] = target: human Adrenergic, Beta 1 Receptor (Adrb1), ADRB1 (gene 153) (UniProt P08588); assay: NVS_GPCR_hAdrb1: NovaScreen (NVS) G Protein-Coupled Receptor Assay for human Adrenergic, Beta 1 Receptor (Adrb1) (AID 2283258)
Procedure, shortened: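 Membranes/protein extracted from human neuroepithelioma cells, radioligand competition binding read by filtration and scintillation 2 h post-dose. Single 25 uM duplicate screen, then concentration-response follow-up; DMSO as negative control.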

[13] = target: human Adrenergic, Alpha 2c Receptor (Adra2C), ADRA2C (gene 152) (UniProt P18825); assay: NVS_GPCR_hAdra2C: NovaScreen (NVS) G Protein-Coupled Receptor Assay for human Adrenergic, Alpha 2c Receptor (Adra2C) (AID 2283259)
Procedure, shortened: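 Screened first in duplicate at 25 uM, with actives then run as concentration series. Membranes from Sf9 cells were exposed for 1 h, and displacement of radioligand was counted after filtration, using DMSO as baseline.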

[14] = target: Beta-2 adrenergic receptor (Homo sapiens) (UniProt P07550); assay: NVS_GPCR_hAdrb2: NovaScreen (NVS) G Protein-Coupled Receptor Assay for human Adrenergic, Beta 2 Receptor (Adrb2) (AID 2283261)
Procedure, shortened: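 Compounds screened in duplicate at 25 uM, then actives in concentration series. Human beta-2 receptor from CHO material, cell-free; radioligand displacement after 1 h measured by filtration and scintillation against DMSO baseline.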

[15] = target: human Dopamine Receptor D4.4 (DRD4.4), DRD4 (gene 1815) (UniProt P21917); assay: NVS_GPCR_hDRD4.4: NovaScreen (NVS) G Protein-Coupled Receptor Assay for human Dopamine Receptor D4.4 (DRD4.4) (AID 2283264)
Procedure, shortened: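 Filter-binding assay with a tritiated or iodinated ligand, cell-free receptor prepared from CHO, 1 hour. Loss of bound radioactivity versus DMSO; single 25 uM duplicate screen, then concentration-response for actives.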

[16] = tested on: guinea pig Leukotriene B4 Receptor (LTB4), gene 100379538; assay: NVS_GPCR_gLTB4: NovaScreen (NVS) G Protein-Coupled Receptor Assay for guinea pig Leukotriene B4 Receptor (LTB4) (AID 2283247)
Procedure, shortened: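 Membranes from guinea pig spleen incubated 2 h with radioligand and compound; bound counts measured by filtration and scintillation. Screened first at 25 uM in duplicate, then actives titrated to a 50 uM top concentration relative to DMSO.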

[17] = target: human Endothelin Receptor Type A (ETA), EDNRA (gene 1909) (UniProt P25101); assay: NVS_GPCR_hETA: NovaScreen (NVS) G Protein-Coupled Receptor Assay for human Endothelin Receptor Type A (ETA) (AID 2283265)
Procedure, shortened: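 Binding of radioligand to membrane protein extracted from SH-SY5Y cells was read by filtration and scintillation after 3 h. Compounds were screened at 25 uM in duplicate, with hits followed up in singleton concentration series to 50 uM.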

[18] = target: human Adenosine A1 Receptor (AdoRA1), ADORA1 (gene 134) (UniProt P30542); assay: NVS_GPCR_hAdoRA1: NovaScreen (NVS) G Protein-Coupled Receptor Assay for human Adenosine A1 Receptor (AdoRA1) (AID 2283254)
Procedure, shortened: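 Radioligand competition binding on human cortical membranes, 1 h after compound addition; bound radioactivity read by filtration and scintillation counting. Loss of signal versus DMSO baseline scored as displacement; primary screen duplicate at 25 uM, actives retested in concentration series.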

Measured: AC50

Chain of human Serotonin, 5-Hydroxytryptamine Receptor 2A (5HT2A), HTR2A (gene 3356) (P28223 whole entry, looked up): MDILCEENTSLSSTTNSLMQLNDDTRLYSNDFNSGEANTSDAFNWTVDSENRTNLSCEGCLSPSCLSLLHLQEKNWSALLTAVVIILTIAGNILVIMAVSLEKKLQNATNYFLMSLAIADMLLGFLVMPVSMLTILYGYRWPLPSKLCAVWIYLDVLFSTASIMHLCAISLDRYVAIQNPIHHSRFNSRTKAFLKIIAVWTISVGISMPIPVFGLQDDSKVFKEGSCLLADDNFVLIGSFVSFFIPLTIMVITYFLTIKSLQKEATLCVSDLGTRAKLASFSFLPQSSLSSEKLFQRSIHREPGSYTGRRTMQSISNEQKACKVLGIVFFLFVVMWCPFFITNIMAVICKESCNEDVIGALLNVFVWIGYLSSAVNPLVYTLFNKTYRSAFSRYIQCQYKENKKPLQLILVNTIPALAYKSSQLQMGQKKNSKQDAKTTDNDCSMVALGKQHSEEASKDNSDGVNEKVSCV
Chain of human Dopamine Receptor D4.4 (DRD4.4), DRD4 (gene 1815) (P21917 whole entry, looked up): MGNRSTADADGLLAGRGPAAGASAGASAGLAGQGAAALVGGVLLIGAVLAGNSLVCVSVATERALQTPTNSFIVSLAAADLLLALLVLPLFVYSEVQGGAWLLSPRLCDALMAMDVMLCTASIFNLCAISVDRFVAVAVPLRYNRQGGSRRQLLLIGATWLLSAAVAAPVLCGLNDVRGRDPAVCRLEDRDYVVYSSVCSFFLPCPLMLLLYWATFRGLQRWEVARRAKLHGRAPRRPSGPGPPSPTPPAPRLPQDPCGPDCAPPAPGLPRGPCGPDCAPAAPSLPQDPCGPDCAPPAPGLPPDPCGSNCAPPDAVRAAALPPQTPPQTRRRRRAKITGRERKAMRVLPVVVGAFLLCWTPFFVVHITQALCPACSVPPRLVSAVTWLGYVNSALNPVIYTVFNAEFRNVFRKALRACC
Chain of human Serotonin, 5-Hydroxytryptamine Receptor 5A (5HT5A), HTR5A (gene 3361) (P47898 whole entry, looked up): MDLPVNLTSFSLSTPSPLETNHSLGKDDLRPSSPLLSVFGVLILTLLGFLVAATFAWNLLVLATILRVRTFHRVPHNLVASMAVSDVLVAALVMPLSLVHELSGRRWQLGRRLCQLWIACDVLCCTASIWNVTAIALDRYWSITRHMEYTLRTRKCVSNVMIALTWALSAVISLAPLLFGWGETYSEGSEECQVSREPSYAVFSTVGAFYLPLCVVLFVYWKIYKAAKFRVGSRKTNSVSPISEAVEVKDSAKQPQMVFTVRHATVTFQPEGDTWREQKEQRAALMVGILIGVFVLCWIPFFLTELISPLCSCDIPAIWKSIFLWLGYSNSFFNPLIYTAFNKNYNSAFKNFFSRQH
Chain of human Serotonin, 5-Hydroxytryptamine Receptor 7 (5HT7), HTR7 (gene 3363) (P34969 whole entry, looked up): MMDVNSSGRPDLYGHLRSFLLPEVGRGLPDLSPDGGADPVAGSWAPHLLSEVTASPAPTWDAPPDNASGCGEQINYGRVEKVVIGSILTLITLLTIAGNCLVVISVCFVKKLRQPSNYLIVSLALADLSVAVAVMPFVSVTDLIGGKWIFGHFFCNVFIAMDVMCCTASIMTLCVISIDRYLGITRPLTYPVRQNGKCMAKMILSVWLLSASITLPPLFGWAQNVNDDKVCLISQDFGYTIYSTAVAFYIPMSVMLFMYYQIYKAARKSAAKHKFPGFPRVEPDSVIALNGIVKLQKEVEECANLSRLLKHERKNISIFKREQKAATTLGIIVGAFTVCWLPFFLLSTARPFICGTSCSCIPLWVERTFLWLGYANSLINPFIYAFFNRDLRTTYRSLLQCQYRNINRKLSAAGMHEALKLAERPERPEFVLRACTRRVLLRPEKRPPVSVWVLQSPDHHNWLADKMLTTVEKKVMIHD
Chain of guinea pig Opioid, Kappa 1 Receptor (OpiateK), OPRK1 (gene 100135587) (P41144 whole entry, looked up): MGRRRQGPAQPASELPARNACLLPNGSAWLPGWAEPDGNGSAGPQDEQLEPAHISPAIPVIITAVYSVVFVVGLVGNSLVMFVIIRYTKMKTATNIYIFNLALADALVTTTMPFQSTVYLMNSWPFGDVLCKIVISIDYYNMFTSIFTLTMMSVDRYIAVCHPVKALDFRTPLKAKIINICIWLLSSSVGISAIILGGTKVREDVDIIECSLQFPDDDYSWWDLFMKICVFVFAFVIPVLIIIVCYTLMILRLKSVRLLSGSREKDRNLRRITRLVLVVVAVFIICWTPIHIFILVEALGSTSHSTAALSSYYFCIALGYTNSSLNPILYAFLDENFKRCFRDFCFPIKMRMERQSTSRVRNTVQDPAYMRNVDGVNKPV
Chain of human Endothelin Receptor Type A (ETA), EDNRA (gene 1909) (P25101 whole entry, looked up): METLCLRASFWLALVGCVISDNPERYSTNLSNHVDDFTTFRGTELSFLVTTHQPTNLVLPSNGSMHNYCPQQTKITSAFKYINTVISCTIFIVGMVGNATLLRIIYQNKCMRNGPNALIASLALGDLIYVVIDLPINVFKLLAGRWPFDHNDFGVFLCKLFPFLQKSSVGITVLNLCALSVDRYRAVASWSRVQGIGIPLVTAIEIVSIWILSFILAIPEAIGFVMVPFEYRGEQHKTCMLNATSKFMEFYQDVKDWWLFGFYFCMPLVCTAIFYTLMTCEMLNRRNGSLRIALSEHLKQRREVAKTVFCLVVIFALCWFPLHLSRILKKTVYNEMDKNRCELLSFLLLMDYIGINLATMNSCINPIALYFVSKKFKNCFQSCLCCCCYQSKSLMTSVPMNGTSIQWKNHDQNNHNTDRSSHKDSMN
Chain of human Adrenergic, Alpha 2c Receptor (Adra2C), ADRA2C (gene 152) (P18825 whole entry, looked up): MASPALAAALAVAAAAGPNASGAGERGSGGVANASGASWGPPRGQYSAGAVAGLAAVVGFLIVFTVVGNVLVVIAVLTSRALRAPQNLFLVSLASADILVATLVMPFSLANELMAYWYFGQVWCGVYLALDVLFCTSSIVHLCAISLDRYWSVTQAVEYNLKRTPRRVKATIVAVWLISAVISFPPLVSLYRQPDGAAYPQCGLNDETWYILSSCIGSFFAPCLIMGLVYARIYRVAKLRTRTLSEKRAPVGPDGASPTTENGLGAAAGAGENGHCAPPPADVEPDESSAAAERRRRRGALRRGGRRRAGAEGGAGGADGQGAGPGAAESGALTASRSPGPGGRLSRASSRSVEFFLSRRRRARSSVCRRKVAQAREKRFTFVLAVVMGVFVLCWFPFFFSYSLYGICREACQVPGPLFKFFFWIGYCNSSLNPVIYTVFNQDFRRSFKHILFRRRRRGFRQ
Chain of human Adrenergic, Alpha 2A Receptor (Adra2A), ADRA2A (gene 150) (P08913 whole entry, looked up): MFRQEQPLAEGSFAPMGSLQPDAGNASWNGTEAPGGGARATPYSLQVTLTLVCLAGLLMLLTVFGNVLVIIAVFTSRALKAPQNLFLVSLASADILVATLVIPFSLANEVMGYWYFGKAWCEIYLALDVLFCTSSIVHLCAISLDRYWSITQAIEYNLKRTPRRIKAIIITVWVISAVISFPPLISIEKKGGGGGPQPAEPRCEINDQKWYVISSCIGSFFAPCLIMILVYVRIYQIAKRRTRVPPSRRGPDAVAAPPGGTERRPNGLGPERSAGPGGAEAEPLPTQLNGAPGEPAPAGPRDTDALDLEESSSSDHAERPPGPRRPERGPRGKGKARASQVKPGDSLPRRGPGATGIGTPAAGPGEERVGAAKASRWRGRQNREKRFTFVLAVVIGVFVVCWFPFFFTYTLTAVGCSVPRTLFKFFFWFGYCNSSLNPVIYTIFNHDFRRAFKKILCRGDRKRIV
Chain of human Dopamine Receptor D2 (DRD2), DRD2 (gene 1813) (P14416 whole entry, looked up): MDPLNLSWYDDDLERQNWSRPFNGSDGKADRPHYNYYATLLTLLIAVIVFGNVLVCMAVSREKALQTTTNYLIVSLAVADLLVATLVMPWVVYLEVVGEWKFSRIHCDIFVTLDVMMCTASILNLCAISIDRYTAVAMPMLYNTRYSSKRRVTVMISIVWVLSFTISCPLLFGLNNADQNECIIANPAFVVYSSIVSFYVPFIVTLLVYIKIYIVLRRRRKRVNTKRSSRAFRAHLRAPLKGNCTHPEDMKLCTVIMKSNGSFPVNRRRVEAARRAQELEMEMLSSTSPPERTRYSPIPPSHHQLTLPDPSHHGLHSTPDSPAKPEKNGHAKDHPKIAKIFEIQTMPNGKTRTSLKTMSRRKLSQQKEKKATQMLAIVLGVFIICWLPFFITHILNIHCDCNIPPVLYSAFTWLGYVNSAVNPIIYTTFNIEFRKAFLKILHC
Chain of human Endothelin Receptor Type B (ETB), EDNRB (gene 1910) (P24530 whole entry, looked up): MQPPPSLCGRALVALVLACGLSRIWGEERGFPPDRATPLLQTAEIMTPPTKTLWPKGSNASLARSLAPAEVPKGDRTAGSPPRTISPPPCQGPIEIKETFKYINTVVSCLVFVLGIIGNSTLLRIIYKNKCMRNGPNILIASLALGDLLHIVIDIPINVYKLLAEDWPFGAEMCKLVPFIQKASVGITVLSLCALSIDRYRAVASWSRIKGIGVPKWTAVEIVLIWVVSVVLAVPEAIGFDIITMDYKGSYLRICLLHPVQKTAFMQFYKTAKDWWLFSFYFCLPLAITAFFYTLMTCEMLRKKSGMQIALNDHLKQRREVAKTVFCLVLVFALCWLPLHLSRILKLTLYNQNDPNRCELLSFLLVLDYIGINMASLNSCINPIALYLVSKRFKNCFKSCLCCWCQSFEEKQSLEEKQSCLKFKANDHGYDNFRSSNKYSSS
Chain of human Adrenergic, Beta 3 Receptor (Adrb3), ADRB3 (gene 155) (P13945 whole entry, looked up): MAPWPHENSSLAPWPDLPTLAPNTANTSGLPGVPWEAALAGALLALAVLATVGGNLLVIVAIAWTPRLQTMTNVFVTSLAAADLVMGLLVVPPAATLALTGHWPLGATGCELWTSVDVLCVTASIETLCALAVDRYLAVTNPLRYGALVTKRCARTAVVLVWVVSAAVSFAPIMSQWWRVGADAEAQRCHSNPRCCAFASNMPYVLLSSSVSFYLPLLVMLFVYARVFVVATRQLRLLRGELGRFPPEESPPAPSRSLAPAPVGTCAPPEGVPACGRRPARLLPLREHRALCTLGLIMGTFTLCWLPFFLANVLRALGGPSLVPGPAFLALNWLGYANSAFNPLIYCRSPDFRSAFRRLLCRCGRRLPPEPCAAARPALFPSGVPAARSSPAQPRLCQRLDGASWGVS

CCCCC(CC)COC(=O)CCCCCCCCC(=O)OCC(CC)CCCC (stereo not given)
inactive: [1]

CCn1nc(Cc2ccccc2)cc1C1CCN(C[C@H]2C[C@H](N(C)[C@@H](C(=O)O)C(C)C)C[C@@H]2c2cccc(F)c2)CC1
inactive: [4] | [5]
active: [2] 13.8 µM | [3] 8.5 µM

O=C(O)CC(O)C(=O)O (stereo not given)
inactive: [3] | [6]

Cc1[nH]cnc1C[C@H]1CCc2c(C)c3ccccc3n2C1=O
inactive: [3] | [1]
active: [7] 1.45 µM | [8] 10.5 µM | [2] 2.93 µM | [9] 0.399 µM | [10] 3.82 µM | [11] 22.2 µM | [6] 0.56 µM | [12] 1.04 µM | [13] 5.39 µM | [14] 1.39 µM | [15] 18.4 µM | [5] 0.979 µM

CC(=O)OCCC(C)C
inactive: [10]

Oc1ccc2c(c1)-c1ccccc1C2
inactive: [10]
active: [11] 25 µM

CNS(=O)(=O)c1cc(C(=O)N2CCC(CCN3C4CCC3CC(n3c(C)nc5ccccc53)C4)(c3cccc(F)c3)CC2)c(Cl)cc1F (stereo not given)
active: [7] 1.52 µM | [8] 5.36 µM | [3] 0.935 µM | [10] 4.35 µM | [5] 8.72 µM

COc1ccc(/C=C/S(=O)(=O)NC(=O)c2ccc(C)cc2Cl)cc1
inactive: [16]

CCOC(=O)COc1ccc2c(c1)CC(NCC(O)c1cccc(Cl)c1)CC2 (stereo not given)
active: [7] 12.1 µM | [8] 22.9 µM | [2] 18.8 µM | [10] 22.9 µM | [6] 7.53 µM | [12] 3.33 µM | [13] 3.81 µM | [14] 0.0827 µM | [4] 17.9 µM | [15] 22.9 µM | [5] 2.33 µM
inactive: [17]

O=C1CCCCCN1
inactive: [17]

O=P(OC(CCl)CCl)(OC(CCl)CCl)OC(CCl)CCl
inactive: [9]

O=c1[nH]c2ccc(S(=O)CCN3CCC(Cc4ccc(F)cc4)CC3)cc2o1 (stereo not given)
inactive: [3]
active: [7] 2.59 µM | [10] 0.534 µM | [6] 0.837 µM | [13] 1.96 µM | [15] 2.51 µM | [5] 13.5 µM

O=C(O)c1cccc(Oc2ccccc2)c1
inactive: [16]

CC[C@H](C)C(=O)O[C@H]1C[C@@H](C)C=C2C=C[C@H](C)[C@H](CC[C@@H]3C[C@@H](O)CC(=O)O3)[C@H]21
inactive: [17]

CCCN(C1CCN(C(=O)C2CCNCC2)CC1)[C@@H]1CCc2ccc(OC)cc2C1
active: [16] 9.93 µM | [8] 0.00229 µM | [3] 7.41 µM | [10] 9.11 µM | [6] 17.4 µM | [5] 18.8 µM

O=C(CCCCCCCCc1cccnc1)N1CCC(C=C(c2ccccc2)c2ccccc2)CC1
inactive: [16] | [7] | [2] | [1]

Nc1ccc(Nc2ccccc2)cc1
active: [2] 11.3 µM | [3] 20.6 µM | [10] 7.22 µM | [6] 9.06 µM | [17] 6.53 µM
inactive: [8] | [18]
